From PubChem BioAssay
A number with no mark means an inactive call. How the calls were made is not given here.

molecular target: Pantothenate synthetase (Mycobacterium tuberculosis (strain ATCC 25618 / H37Rv)) (UniProt P9WIL5); assay: Recombinant Mtb pantothenate synthetase (PanC) inhibitors, coupled enzyme, confirmatory (AID 375); conditions: coupled enzyme assay; at 10 µM, hits give high values;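 further: 0% = full reaction with vehicle and 100% = no enzyme background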
Sequence (P9WIL5 whole entry, looked up): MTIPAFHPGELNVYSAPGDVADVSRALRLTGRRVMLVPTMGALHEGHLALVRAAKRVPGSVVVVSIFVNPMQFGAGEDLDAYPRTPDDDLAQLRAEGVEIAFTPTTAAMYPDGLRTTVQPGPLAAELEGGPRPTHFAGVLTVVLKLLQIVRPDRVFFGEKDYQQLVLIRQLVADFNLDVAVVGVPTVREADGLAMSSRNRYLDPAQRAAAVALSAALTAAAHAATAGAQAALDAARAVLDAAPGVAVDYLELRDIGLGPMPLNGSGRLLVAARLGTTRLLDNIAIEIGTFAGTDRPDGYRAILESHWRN

Compound	inhibition [%]
CC(C)CN(CC(C)C)C(=O)C12CCC(C)(C(=O)C1)C2(C)C (stereo not given)	3
Cc1ncc(CSc2nc3ccccc3[nH]2)c(N)n1	5
O=C(O)C1CCCN1C(=O)Nc1ccc(F)cc1 (stereo not given)	2
CCCc1cc(C(=O)Nc2sc(C)c(C)c2C(=O)OCC)no1	3
COc1ccc2c(c1OC)C(=O)OC2C1c2c(cc3c(c2OC)OCO3)CCN1C (stereo not given)	0
COC(=O)CN1C(=O)C2(C(C#N)=C(N)Oc3c2c(C)nn3-c2ccccc2)c2ccccc21 (stereo not given)	3
Cn1c(=O)c2c([nH]c(=O)n2C)n(C)c1=O	0
CCOC(=O)n1c(SCC(=O)N(CC)CC)nc2ccccc21	0
COc1ccc(C)cc1-n1c(N)c(C#N)c(C#N)c1-c1ccc(OC)c(OC)c1OC	4
Cc1cccc(C)c1NC(=O)COC(=O)c1nonc1N	0
Cc1cc(NCCN2CCOCC2)n2nc(C)c(-c3ccccc3)c2n1	0
Cc1ccc(S(=O)(=O)c2cc3c(=O)n4ccccc4nc3n(CC3CCCO3)c2=N)cc1C (stereo not given)	0
CCCC(=O)Nc1ccc(NC(=O)C2CC2)cn1	2
O=C(CSc1nc(C2CCCCC2)n(-c2ccccc2)n1)NCCN1C(=O)CSC1=O	6
CN(Cc1ccccc1)S(=O)(=O)c1ccc(S(=O)(=O)N2CCN(CCC#N)CC2)cc1	0
O=C(NCCC1=CCCCC1)C1CCN(S(=O)(=O)c2cnc[nH]2)CC1	2
CCn1cc(SCC(=O)Nc2cc(C)on2)c2ccccc21	0
O=C(c1ccc2nc(N3CCCCC3)sc2c1)N1CCN(c2ccccn2)CC1	0
c1cnc(NCCNc2ncccn2)nc1	0
O=C(CN1CCC(NC(=O)c2ccc(F)cc2)CC1)NCc1ccccc1F	5

Compound	inhibition [%]
CCN(CCCNC(=O)COc1cc(=O)n(CC)c2ccccc12)c1ccccc1	0
Cc1cc(C(=O)O)ccc1-n1c(C)ccc1C	6
CCOC(=O)CCc1c(C)nc2cc(-c3ccc(F)cc3)[nH]n2c1=O	0
CCCOC(=O)C1[C@H]2C(=O)N(CCCOC)C[C@]23C=C[C@H]1O3 (stereo not given in full)	0
C=C(CC)C(=O)c1ccc(OCC(=O)O)c(Cl)c1Cl	0
CCOC(=O)N1CCN(C(=O)c2cn(CC)c3cc(N4CCN(C)CC4)c(F)cc3c2=O)CC1	0
CCNS(=O)(=O)c1ccc(S(=O)(=O)N(Cc2ccccn2)C2CCCCC2)cc1	1
CCOc1ccc(NC(=O)CCN2CCN(c3ccccc3)CC2)cc1	0
CC(C)Cn1c(CN2CCCCC2C)nc2c1c(=O)n(C)c(=O)n2C (stereo not given)	0
CCOc1ccc2[nH]c(=O)c(CN(Cc3nnnn3CCc3ccccc3)CC3CCCO3)cc2c1 (stereo not given)	0
CN1CCc2nc(SCC(=O)Nc3ccc(F)cc3)c(C#N)cc2C1	8
Cc1onc(-c2ccccc2Cl)c1C(=O)Nc1cnn(Cc2ccccc2)c1	0
NCCN1CCN(CCN)CC1	0
Cc1cnc(NC(=O)CSc2nc3ccccc3c(=O)[nH]2)s1	3
Cc1ccc(S(=O)(=O)N(CC(=O)NCc2ccco2)Cc2ccccc2F)cc1	0
CCc1nnc(NC(=O)c2ccc(S(=O)(=O)N(CC(C)C)CC(C)C)cc2)o1	0
O=P(CCNCc1ccco1)(c1ccccc1)c1ccccc1	0
Cc1onc(-c2ccccc2)c1C(=O)NCCN1CCOCC1	3
CCOC(=O)C(NC(=O)OC(C)C)(Nc1nccs1)C(F)(F)F (stereo not given)	2
CCN(CC)S(=O)(=O)c1ccc2oc(C(=O)N3CCOCC3)c(C)c2c1	0
